Assay outcomes from PubChem.
esBAF inh: Bmi1 luciferase reporter increase in mESCs, primary screen, esBAF inhibitor project, mouse ES cells, Bmi1 luciferase knock-in, single point; 24 h; 100% = twice the neutral-well signal; actives 2% (n = 350,000); reporter increase, % at 12.5 µM; AID 602393, 2012; in the data active = activation above about 40%;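 also: a rise in the Bmi1 reporter signal indicates esBAF inhibition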
Gli-Sufu antag: Gli-Sufu pathway antagonists, primary screen, luciferase luminescence, Sufu-KO-LIGHT cells, uHTS; Sufu-KO-LIGHT fibroblasts, Gli luciferase reporter luminescence; inhibition, % at 5 µM; actives 0.74% (n = 340,000); AID 588413, 2011;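 active = inhibition above about 55%, limit read from the data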
Jurkat NFkB inh: inhibitors of induced NF-kB luciferase reporter, primary screen, TCR NF-kB activation inhibitor project, cell-based, luminescence, uHTS | Jurkat, PMA/ionomycin-induced NF-kB luciferase reporter | inhibition, % at 4 µM | actives 0.53% (n = 330,000) | AID 435003, 2010; in the data active = inhibition above about 50%
697 NFkB inh: inhibitors of PMA/ionomycin-induced NF-kB reporter, 697 cells, primary screen, B-cell NF-kB inhibitor project, cell-based, luminescence, uHTS. AID 435022, 2010. actives 0.33% (n = 330,000). 697 B-cell NF-kB luciferase reporter, 16 h. inhibition, % at 4 µM; in the data active = inhibition above about 35%
SMARCA2 activ: SMARCA2 (BRM) function activators, primary screen, cell-based, luminescence, high throughput; MG213 cells, MMTV-luciferase reporter, dexamethasone, overnight; activation, % at 9.1 µM; actives 1% (n = 370,000); in the data active = activation above about 7.8%
Jurkat NFkB conf: PMA/ionomycin-induced NF-kB reporter inhibitors, Jurkat retest, confirmation, T-cell NF-kB inhibitor project, cell-based, luminescence, single concentration; Jurkat NF-kB luciferase, 16 h; actives 27% (n = 2,700); inhibition, % at 4 µM; shares compounds with Jurkat NFkB inh;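 active = inhibition reaching about 45% at 4 µM in either replicate, limit read from the data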
Of the large screens only hits and unclear results are named; the others gave an inactive call (follow-up assays come after a bar, where shown). A selection: hits, their analogues and other compounds. The true share with any hit is near 3.3%.

O=C(O)[C@@H]1[C@@H](CO)[C@@H]2Cn3c(ccc(-c4ccccc4)c3=O)[C@H]1N2S(=O)(=O)c1ccccc1F	none (no result: Gli-Sufu antag, Jurkat NFkB inh, 697 NFkB inh, SMARCA2 activ)
c1ccc(CNC2CCCCCCC2)cc1 (tested in a mixture with another compound)	none (no result: esBAF inh, Jurkat NFkB inh, 697 NFkB inh)
CC(N)C(=O)NC1C2C(=C(O)CC(O)C2O)C(=O)OC1(C)C(Cl)Cl (stereo not drawn)	Gli-Sufu antag 75.8 (no result: esBAF inh, Jurkat NFkB inh, 697 NFkB inh)
Nc1c2c(nc3sc4c(c13)CCCC4)CCCCC2	none | Jurkat NFkB conf inactive
CCCCCn1c(=O)c(C(=O)Nc2ccccc2S(N)(=O)=O)c(O)c2ccccc21	none (no result: esBAF inh)
CCCCCn1c(=O)c(C(=O)Nc2cnccn2)c(O)c2ccccc21	Gli-Sufu antag 63.3
CN1CCN(c2ccc([N+](=O)[O-])c3no[n+]([O-])c23)CC1	Gli-Sufu antag 65.5 (no result: Jurkat NFkB inh, 697 NFkB inh)
Cc1ccc(Cn2nc(C(=O)Nc3ccc(Br)cc3)cc2C)cc1	esBAF inh 59.4
CC(=O)O[C@H]1C[C@@H]2OC3C=C(C)CCC3(C)[C@@]1(C)[C@@]21CO1 (stereo partly drawn)	Gli-Sufu antag 66.0 (no result: esBAF inh, Jurkat NFkB inh, 697 NFkB inh)
C=C(C=O)CC1CC(O)[C@]2(C)OC3C[C@@H]4OC5C[C@]6(C)O[C@]7(C)CCC8OC9C[C@]%10(C)OC(/C(C)=C\CO)C(O)CC%10OC9CC(C)C8OC7CC6O[C@]5(C)C/C=C\C4OC3CC2O1 (stereo partly drawn)	none (no result: SMARCA2 activ)
Nc1ccccc1C(=O)OCc1ccc([N+](=O)[O-])cc1	esBAF inh 57.4
CN1CCN(c2ccc(S(C)(=O)=O)cc2[N+](=O)[O-])CC1	none (no result: esBAF inh)
Cc1ccc(C[n+]2c(-c3ccc(C)cc3)cc(-c3ccc(C)cc3)cc2-c2ccc(C)cc2)cc1	Gli-Sufu antag 90.2, Jurkat NFkB inh 98.8 (no result: SMARCA2 activ) | Jurkat NFkB conf 67.2
COC(=O)[C@H]1[C@H](CO)[C@H]2Cn3c(ccc(-c4ccccc4)c3=O)[C@@H]1N2S(=O)(=O)c1ccccc1C	none (no result: Gli-Sufu antag, Jurkat NFkB inh, 697 NFkB inh, SMARCA2 activ)
C=C(C=O)C[C@@H]1C[C@H](O)C2OC3C[C@]4(C)OC5/C=C\CC6OC7C(CC=CCC6OC5CCCC4OC3CC2O1)OC1CC2OC3CC(=O)OC3C[C@@H](C)C[C@@]2(C)OC1C[C@@H]7C (stereo partly drawn)	Gli-Sufu antag 60.8, Jurkat NFkB inh 101.0 (no result: esBAF inh, SMARCA2 activ) | Jurkat NFkB conf 98.7
COC(=O)[C@H]1[C@H](CO)[C@H]2Cn3c(ccc(-c4ccc(OC)cc4)c3=O)[C@@H]1N2C(=O)c1ccccc1F	none (no result: Gli-Sufu antag, Jurkat NFkB inh, 697 NFkB inh, SMARCA2 activ)
O=C(O)[C@@H]1[C@@H](CO)[C@@H]2Cn3c(ccc(C4=CCCC4)c3=O)[C@H]1N2C(=O)Cc1ccccn1	none (no result: Gli-Sufu antag, Jurkat NFkB inh, 697 NFkB inh, SMARCA2 activ)
O=C(O)[C@H]1[C@H](CO)[C@H]2Cn3c(ccc(C4=CCCC4)c3=O)[C@@H]1N2C(=O)Cc1ccccn1	none (no result: Gli-Sufu antag, Jurkat NFkB inh, 697 NFkB inh, SMARCA2 activ)
Cc1ccc(C(=O)C2CN(C)CC2C(=O)c2ccc(C)cc2)cc1 (stereo not drawn)	esBAF inh 60.4
CCC1CN2CCc3cc(OC)c(OC)cc3C2CC1CC1NCCc2c1[nH]c1ccc(O)cc21 (stereo not drawn)	Gli-Sufu antag 86.5 (no result: esBAF inh, Jurkat NFkB inh, 697 NFkB inh)
COC(=O)[C@@H]1[C@@H](CO)[C@@H]2Cn3c(ccc(-c4ccc(F)cc4)c3=O)[C@H]1N2Cc1ccccc1	none (no result: Gli-Sufu antag, Jurkat NFkB inh, 697 NFkB inh, SMARCA2 activ)
N#Cc1cccc(-c2ccc([C@H]3[C@H]4CN(C(=O)Cc5cccnc5)CCCCN4[C@H]3CO)cc2)c1	none (no result: Gli-Sufu antag, Jurkat NFkB inh, 697 NFkB inh, SMARCA2 activ)
CCCC[C@@H](C)C[C@@H](C)C(=O)N(C)[C@@H](CC(C)C)C(=O)N[C@H](C(=O)N(C)[C@H](C(=O)N1C[C@@H](O)C[C@H]1C(=O)N1C(=O)C=C[C@@H]1C)C(C)C)C(C)OC(C)=O (stereo partly drawn)	Jurkat NFkB inh 90.6 (no result: SMARCA2 activ) | Jurkat NFkB conf 93.3
CCOC(=O)C(O)(c1ccc(NC(=O)NC2CCCCC2)cc1)C(F)(F)F (stereo not drawn)	esBAF inh 45.6
CC(C)c1oc(=O)cc2c1[C@@H](O)[C@H]1OC(=O)[C@@]3(C)CC[C@@H](O)[C@@]2(C)C13 (stereo partly drawn)	Jurkat NFkB inh 72.1 | Jurkat NFkB conf 59.9
Cc1ccc(-c2cc(-c3ccc(C)cc3)[n+](-c3ccc(C(=O)O)cc3)c(-c3ccc(C)cc3)c2)cc1	none
O=C(O)[C@@H]1[C@@H](CO)[C@@H]2Cn3c(ccc(-c4cccc(F)c4)c3=O)[C@H]1N2CCc1ccccc1	none (no result: Gli-Sufu antag, Jurkat NFkB inh, 697 NFkB inh, SMARCA2 activ)
COc1ccccc1CCNC(=O)CCC(=O)N1CC2C[C@@H](C1)Cn1c2cccc1=O	esBAF inh 46.5
O=C(O)[C@H]1[C@H](CO)[C@H]2Cn3c(ccc(-c4ccccc4)c3=O)[C@@H]1N2CC1CCCCC1	none (no result: Gli-Sufu antag, Jurkat NFkB inh, 697 NFkB inh, SMARCA2 activ)
Cc1nn(Cc2ccccc2)c(Cl)c1C(=O)Nc1ccc(OC(F)(F)F)cc1	none (no result: esBAF inh)
COC(=O)[C@H]1[C@H](CO)[C@H]2Cn3c(ccc(-c4ccc(F)cc4)c3=O)[C@@H]1N2C(C)=O	none (no result: Gli-Sufu antag, Jurkat NFkB inh, 697 NFkB inh, SMARCA2 activ)
CCOC(=O)c1nc2ccccc2c(=O)n1-c1ccc(C)cc1C	none
O=c1c2ccccc2[nH]c(=S)n1-c1cccc(C(F)(F)F)c1	none (no result: Gli-Sufu antag, Jurkat NFkB inh, 697 NFkB inh)
COC(=O)[C@@H]1[C@@H](CO)[C@@H]2Cn3c(ccc(-c4cccc(OC)c4)c3=O)[C@H]1N2C(=O)c1cnccn1	none (no result: Gli-Sufu antag, Jurkat NFkB inh, 697 NFkB inh, SMARCA2 activ)
COC(=O)[C@H]1[C@H](CO)[C@H]2Cn3c(ccc(C4=CCCC4)c3=O)[C@@H]1N2C(=O)C1CCCCC1	none (no result: Gli-Sufu antag, Jurkat NFkB inh, 697 NFkB inh, SMARCA2 activ)
Cc1ccc(-n2c(=S)[nH]c3ccccc3c2=O)cc1F	esBAF inh 61.4 (no result: Gli-Sufu antag, Jurkat NFkB inh, 697 NFkB inh)
CNc1ccc2nc3ccccc3[n+](C)c2c1	Jurkat NFkB inh 81.1 | Jurkat NFkB conf inactive
CC(=O)OC1CC2OC3C=C(C)CCC3(C)C1(C)C21CO1 (stereo not drawn)	none (no result: Gli-Sufu antag, Jurkat NFkB inh, 697 NFkB inh)
CCOC(=O)c1cc2c(cn1)[nH]c1ccccc12	esBAF inh 50.1
CCCCCn1c(=O)c(C(=O)Nc2ccccc2C)c(O)c2ccccc21	esBAF inh 51.5
CC(C)(O)/C=C/C(=O)C(C)(O)C1C(O)CC2(C)C3CC=C4C(C=C(O)C(=O)C4(C)C)C3(C)C(=O)CC12C (stereo not drawn)	Gli-Sufu antag 88.8 (no result: esBAF inh, Jurkat NFkB inh, 697 NFkB inh)
CCc1ccc(-c2nn(Cc3ccccc3)cc2C=O)cc1	esBAF inh 67.0
C/C=C/c1ccc([C@H]2[C@@H](CO)N3CCCCN(C(=O)Cc4ccncc4)C[C@@H]23)cc1	none (no result: Gli-Sufu antag, Jurkat NFkB inh, 697 NFkB inh, SMARCA2 activ)
